Measured values published in PubChem BioAssay (Tox21).
Records with an inconclusive call do not appear. A number with no mark means an inactive call. Calls of active or inactive are those of the source. Calls come from the whole dose curve.

test: qHTS assay for small molecule agonists of the p53 signaling pathway (AID 651631); details: HCT-116 p53RE-bla reporter, beta-lactamase FRET ratio, 16 h; series mostly up to 73.3 µM; note: nearly all actives have a fitted effect of over 15% in size
Excerpt: U.S. Tox21 Program National Center for Advancing Translational Sciences [NCATS] NIH Chemical Genomics Center [NCGC] U.S. Environmental Protection Agency [EPA] National Institutes of Environmental Health Sciences [NIEHS] National Toxicology Program [NTP] U.S. Food and Drug Administration [FDA] Tox21 Assay Overview: p53, a tumor suppressor protein, is activated following cellular insult, including DNA damage and other cellular stresses. The activation of p53 regulates cell fate by inducing DNA repair, cell cycle arrest, apoptosis, or cellular senescence. The activation of p53, therefore, is a good indicator of DNA damage and other cellular stresses. The CellSensor p53RE-bla HCT-116 cell line (Invitrogen) contains a stably integrated beta-lactamase reporter gene under control of the p53 response elements. The activation of the reporter gene under culture conditions can be detected by fluorescence intensity. This cell line was used to screen the Tox21 compound library in a 1536-well plate format and to identify agonists that activate the p53 signaling pathway.
Tox21 Assay Protocol Summary: The p53RE-bla cells were dispensed at 4,000 cells/5 ul/well in 1536-well black wall/clear bottom plates using a Multidrop dispenser. After the assay plates were incubated at a 37 C/5% CO2 incubator for 5 hours, 23 nL of compounds dissolved in DMSO, positive controls or DMSO only was transferred to the assay plate by a pin tool. The plates were incubated at 37 C for 16 hours. After 1 uL of LiveBLAzerTM B/G FRET substrate was added using a Flying Reagent Dispenser, the plates were incubated at room temperature for 2 hours, and fluorescence intensity was measured by an Envision plate reader.
% is set by controls: 0 for no effect and ±100 for the full control effect.

Compound | outcome | activation
C/C=C(\C)C#N | inactive | 
CC(=O)Nc1c(I)cc(I)c(C(=O)O)c1I | inactive | 
CN(C)CCCNCCCN(C)C | inactive | 
CCOC(C)(C)C | inactive | 
CN1CCCC1 | inactive | 
Cc1ccc(Cl)cc1Cl | inactive | 
N=C(N)c1ccc2cc(OC(=O)c3ccc(N=C(N)N)cc3)ccc2c1 | inactive | 
CCC(C)C1CCCCC1=O (stereo not given) | inactive | 
COc1ccc(CCN(C)CCCC(C#N)(c2cc(OC)c(OC)c(OC)c2)C(C)C)cc1OC (stereo not given) | inactive | 
CCN1CCC[C@H]1CNC(=O)c1cc(S(N)(=O)=O)ccc1OC | inactive | 
CCN(CC)CCNC(=O)c1cc(S(C)(=O)=O)ccc1OC | inactive | 
C=CCS(=O)(=O)O | inactive | 
CCC(C)S (stereo not given) |  | -2.85% [at 3.72 µM]
O=C(O)CNC(=O)c1ccc([N+](=O)[O-])cc1 | inactive | 
NC(=O)Nc1ccccc1 | inactive | 
CCN(CC)CCOCCOC(=O)C1(c2ccccc2)CCCC1 | inactive | 
CO[Si](CCCOCC1CO1)(OC)OC (stereo not given) | inactive | 
O=C1OC(=O)C2CCCCC12 (stereo not given) | inactive | 
COCCc1ccc(OCC(O)CNC(C)C)cc1 (stereo not given) | inactive | 
CCCN1CCCC[C@H]1C(=O)Nc1c(C)cccc1C | inactive | 

Compound | outcome | activation
Nc1nc2c(ncn2COC(CO)CO)c(=O)[nH]1 | inactive | 
Nc1ccc(S(=O)(=O)Nc2ccnn2-c2ccccc2)cc1 | inactive | 
CCCc1cc(C(N)=S)ccn1 | inactive | 
CC1=CC(C)C(C=O)CC1 (stereo not given) | inactive | 
CC(C)NCC(O)c1ccc(NS(C)(=O)=O)cc1 (stereo not given) | inactive | 
CCCCC(CC)COC(=O)c1ccccc1O (stereo not given) | inactive | 
C[N+](C)(C)CC(O)CC(=O)[O-] (stereo not given) | inactive | 
C=C[Si](OC(=C)C)(OC(=C)C)OC(=C)C | inactive | 
Oc1ccc(C2CNCCc3c2cc(O)c(O)c3Cl)cc1 (stereo not given) | inactive | 
NC(=O)c1ccc(N)cc1 | inactive | 
COC(=O)c1cc(C(=O)OC)cc(S(=O)(=O)O)c1 | inactive | 
O=c1cc(CO)occ1O | inactive | 
CCCCOCCOCCOCCCC | inactive | 
NS(=O)(=O)c1cc2c(cc1Cl)NC(C1CC3C=CC1C3)NS2(=O)=O (stereo not given) | inactive | 
O=C(O)c1ccccc1OP(=O)(O)O | inactive | 
O=C(CCCN1CCC(O)(c2cccc(C(F)(F)F)c2)CC1)c1ccc(F)cc1 | inactive | 
Cn1cc(S(C)=O)c(=O)c2ccc(F)cc21 (stereo not given) | inactive | 
O=C[C@H](O)[C@@H](O)[C@H](O)[C@H](O)CO | inactive | 
CCCCCSCCCCC | inactive | 
CC(=O)c1ccccc1O | inactive | 
